Among all 5,500 compounds or so, about 2,000 (36%) were called active. Another 18% or so got no clear call; they are omitted. Rule as the data show it: active = normalized growth mostly below about 0.91 (no sharp cut-off); inconclusive = no clear call, values can overlap the other calls; inactive = mostly above about 0.92. Some of the results follow.
Assay: chemical genetic growth profiling, strain panel (AID 1159580);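 also: tested at 20 µM; growth read once vehicle control cultures reached saturation at 30 °C; 1 = growth at the plate median or of vehicle wells; lower values mean less growth of the strain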
Details: growth OD

Measured: normalized growth

COC(=O)[C@@H]1C(O)CC[C@H]2CN3CCc4c([nH]c5ccccc45)[C@@H]3C[C@@H]21 (some centres not stated)
inactive: S. cerevisiae deletion strains, locus YJR075W, strain HOC1, active compounds read low 0.993 | S. cerevisiae deletion strains, locus YKL009W, strain mrt4, active compounds read low 0.968 | S. cerevisiae deletion strains, locus YKL068W, active compounds read low 0.982 | S. cerevisiae deletion strains, locus YKL085W, strain MDH1 (second series), active compounds read low 0.982 | S. cerevisiae deletion strains, locus YKL085W, strain MDH1, active compounds read low 0.982 | S. cerevisiae deletion strains, locus YKL160W, strain elf1, active compounds read low 1.01 | S. cerevisiae deletion strains, locus YKL190W, strain CNB1, active compounds read low 0.994 | S. cerevisiae deletion strains, locus YKR001C, strain vps1, active compounds read low 0.979 | S. cerevisiae deletion strains, locus YKR026C, strain gcn3, active compounds read low 1.01 | S. cerevisiae deletion strains, locus YKR091W, strain srl3, active compounds read low 1.02 | S. cerevisiae deletion strains, locus YLL001W, strain dnm1, active compounds read low 1.02 | S. cerevisiae deletion strains, locus YLL026W, active compounds read low 1.01 | S. cerevisiae deletion strains, locus YLL041C, strain sdh2, active compounds read low 1.02 | S. cerevisiae deletion strains, locus YLR027C, strain aat2, active compounds read low 1.01 | S. cerevisiae deletion strains, locus YLR039C, strain RIC1, active compounds read low 0.977 | S. cerevisiae deletion strains, locus YLR058C, strain SHM2, active compounds read low 0.988 | S. cerevisiae deletion strains, locus YLR102C, strain apc9, active compounds read low 0.995 | S. cerevisiae deletion strains, locus YLR113W, strain HOG1, active compounds read low 1 | S. cerevisiae deletion strains, locus YLR221C, strain rsa3, active compounds read low 1 | S. cerevisiae deletion strains, locus YLR258W, strain gsy2, active compounds read low 1.01 | S. cerevisiae deletion strains, locus YLR262C, strain YPT6 (second series), active compounds read low 1 | S. cerevisiae deletion strains, locus YLR262C, strain YPT6, active compounds read low 0.962 | S. cerevisiae deletion strains, locus YLR268W, strain sec22, active compounds read low 1.01 | S. cerevisiae deletion strains, locus YLR320W, strain mms22, active compounds read low 1.01 | S. cerevisiae deletion strains, locus YLR330W, strain CHS5, active compounds read low 0.996 | S. cerevisiae deletion strains, locus YLR342W, strain FKS1 (second series), active compounds read low 0.978 | S. cerevisiae deletion strains, locus YLR342W, strain FKS1, active compounds read low 1.01 | S. cerevisiae deletion strains, locus YLR357W, strain rsc2, active compounds read low 1.01 | S. cerevisiae deletion strains, locus YLR370C, strain arc18, active compounds read low 1.02 | S. cerevisiae deletion strains, locus YLR371W, strain rom2, active compounds read low 0.976 | S. cerevisiae deletion strains, locus YLR384C, strain iki3, active compounds read low 1.02 | S. cerevisiae deletion strains, locus YLR418C, strain cdc73, active compounds read low 1.05 | S. cerevisiae deletion strains, locus YML016C, strain PPZ1, active compounds read low 0.983 | S. cerevisiae deletion strains, locus YML032C, strain rad52, active compounds read low 0.971 | S. cerevisiae deletion strains, locus YML120C, strain ndi1, active compounds read low 1.02 | S. cerevisiae deletion strains, locus YML124C, strain tub3, active compounds read low 0.991 | S. cerevisiae deletion strains, locus YMR058W, strain fet3, active compounds read low 1.01 | S. cerevisiae deletion strains, locus YMR078C, strain ctf18, active compounds read low 0.988 | S. cerevisiae deletion strains, locus YMR125W, strain sto1, active compounds read low 1 | S. cerevisiae deletion strains, locus YMR129W, active compounds read low 1.01 | S. cerevisiae deletion strains, locus YMR205C, strain PFK2, active compounds read low 1.03 | S. cerevisiae deletion strains, locus YMR223W, strain ubp8, active compounds read low 0.97 | S. cerevisiae deletion strains, locus YMR231W, strain pep5, active compounds read low 1.01 | S. cerevisiae deletion strains, locus YMR263W, strain SAP30, active compounds read low 0.995 | S. cerevisiae deletion strains, locus YMR307W, strain GAS1, active compounds read low 1 | S. cerevisiae deletion strains, locus YNL067W, strain RPL9B, active compounds read low 1.01 | S. cerevisiae deletion strains, locus YNL071W, strain lat1, active compounds read low 1.02 | S. cerevisiae deletion strains, locus YNL128W, strain TEP1, active compounds read low 1 | S. cerevisiae deletion strains, locus YNL153C, strain GIM3, active compounds read low 1.01 | S. cerevisiae deletion strains, locus YNL183C, strain NPR1, active compounds read low 0.973 | S. cerevisiae deletion strains, locus YNL209W, strain ssb2, active compounds read low 1.01 | S. cerevisiae deletion strains, locus YNL233W, strain BNI4, active compounds read low 1.01 | S. cerevisiae deletion strains, locus YNL248C, strain rpa49, active compounds read low 1.01 | S. cerevisiae deletion strains, locus YNL250W, strain rad50, active compounds read low 0.975 | S. cerevisiae deletion strains, locus YNL271C, strain bni1, active compounds read low 0.987 | S. cerevisiae deletion strains, locus YNL298W, strain CLA4, active compounds read low 0.975 | S. cerevisiae deletion strains, locus YNL307C, strain MCK1, active compounds read low 0.996 | S. cerevisiae deletion strains, locus YNL322C, strain KRE1 (second series), active compounds read low 1.01 | S. cerevisiae deletion strains, locus YNL322C, strain KRE1, active compounds read low 0.99 | S. cerevisiae deletion strains, locus YNR049C, strain mso1, active compounds read low 1.01 | S. cerevisiae deletion strains, locus YNR052C, strain pop2, active compounds read low 0.989 | S. cerevisiae deletion strains, locus YOL006C, strain TOP1, active compounds read low 1.01 | S. cerevisiae deletion strains, locus YOL012C, strain htz1 0.815 | S. cerevisiae deletion strains, locus YOL147C, strain pex11, active compounds read low 0.99 | S. cerevisiae deletion strains, locus YOR001W, strain rrp6, active compounds read low 1.02 | S. cerevisiae deletion strains, locus YOR061W, strain CKA2, active compounds read low 0.996 | S. cerevisiae deletion strains, locus YOR069W, strain VPS5, active compounds read low 0.992 | S. cerevisiae deletion strains, locus YOR070C, strain gyp1, active compounds read low 1.02 | S. cerevisiae deletion strains, locus YOR080W, strain dia2, active compounds read low 1.01 | S. cerevisiae deletion strains, locus YOR083W, strain WHI5, active compounds read low 1 | S. cerevisiae deletion strains, locus YOR106W, strain vam3, active compounds read low 0.997 | S. cerevisiae deletion strains, locus YOR136W, strain idh2, active compounds read low 0.99 | S. cerevisiae deletion strains, locus YOR144C, strain elg1, active compounds read low 0.983 | S. cerevisiae deletion strains, locus YOR184W, strain ser1, active compounds read low 0.981 | S. cerevisiae deletion strains, locus YOR231W, strain MKK1, active compounds read low 1.02 | S. cerevisiae deletion strains, locus YOR265W, strain rbl2, active compounds read low 0.998 | S. cerevisiae deletion strains, locus YOR270C, strain vph1, active compounds read low 1 | S. cerevisiae deletion strains, locus YOR290C, strain snf2, active compounds read low 0.971 | S. cerevisiae deletion strains, locus YOR316C, strain cot1, active compounds read low 0.981 | S. cerevisiae deletion strains, locus YPL051W, strain arl3, active compounds read low 0.995 | S. cerevisiae deletion strains, locus YPL055C, strain LGE1, active compounds read low 1.01 | S. cerevisiae deletion strains, locus YPL078C, strain atp4, active compounds read low 1.03 | S. cerevisiae deletion strains, locus YPL106C, strain sse1, active compounds read low 1 | S. cerevisiae deletion strains, locus YPL240C, strain hsp82, active compounds read low 1.01 | S. cerevisiae deletion strains, locus YPL241C, strain CIN2, active compounds read low 0.99 | S. cerevisiae deletion strains, locus YPL256C, strain CLN2, active compounds read low 1 | S. cerevisiae deletion strains, locus YPR119W, strain clb2, active compounds read low 0.994 | S. cerevisiae deletion strains, locus YPR141C, strain kar3, active compounds read low 0.981 | S. cerevisiae deletion strains, locus YPR163C, strain tif3, active compounds read low 0.988 | S. cerevisiae deletion strains, locus YPR167C, strain met16, active compounds read low 0.994 | S. cerevisiae deletion strains, strain wtn01, active compounds read low 0.995 | S. cerevisiae strains, strain wild type, active compounds read low 0.998

From PubChem BioAssay AID1159580 (chemical genetic matrix, 2015)
